Shown are actives, neighbours in structure and some others; about 2% of the full set was active somewhere.
TLR9-MyD88 block – inhibitors of human TLR9-MyD88 binding | inhibition, % at 4.98 µM | Q9NR96+Q99836 | CHO BLA complementation TLR9-MyD88, CCF4 FRET ratio | hit rate 0.21% among 340,000;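 active = inhibition above the mean over all tested compounds plus 3 SD, cut at about 21% in these data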;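 note: 0% = DMSO only wells and 100% = clavulanate BLA inhibitor control wells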
ABHD5 PLIN5 PPI – inhibitors of human ABHD5-perilipin-5 interaction; Q00G26+Q8WTS1; Split G. princeps luciferase complementation, luminescence, 4 h; inhibition, % at 4 µM; hit rate 0.78% among 360,000; AID 602281;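 active = inhibition above the mean inhibition across every tested compound plus 3 SD, cut at about 22% in these data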;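 note: 0% = DMSO only wells and the 100% control is not disclosed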
TLR4-MyD88 BLA – TLR4-MyD88 interaction inhibition in cells; O00206+Q99836; HeLa CL3-4 TLR4/MyD88 BLA complementation, FRET ratio; inhibition, % at 8.4 µM; hit rate 0.18% among 200,000; AID 861; in the data active = inhibition above about 25%;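 note: 0% = vehicle and 100% = reference inhibitor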
Beta2AR agonist – human beta-2 adrenergic receptor agonism by FAP. P07550. Am2.2-beta2AR cells, FAP receptor internalization, flow cytometry. response, % (no concentration beside the values). hit rate 0.43% among 340,000. AID 504454;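 active = response above a set limit, near 3 SD of response in nonfluorescent compounds, cut at about 42% in these data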
NOD2 RIPK2 PPI – NOD2-RIPK2 protein interaction inhibition. CHO BLA complementation NOD2-RIPK2, CCF4 ratio. O43353. hit rate 0.38% among 360,000. inhibition, % at 4.98 µM; in the data active = inhibition above about 21%;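 note: 0% = vehicle only and 100% = reference blocker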
Granule exo inh – lytic granule exocytosis inhibition; TALL-104 LAMP-1 surface exposure, flow cytometry; cells stimulated with thapsigargin and PMA; inhibition, % at 10 µM; hit rate 0.66% among 360,000;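 active = inhibition above about 55%, limit read from the data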
ABHD5 PLIN5 conf – confirmation of human ABHD5-PLIN5 interaction inhibitors; shares compounds with ABHD5 PLIN5 PPI; hit rate 67% among 2,200; inhibition, % at 4 µM; biochemical ABHD5-PLIN5 interaction, luminescence; in the data active = inhibition above about 23%;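 note: 0% = DMSO vehicle wells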
HNF4 counter – counter-screen for ABHD5-PLIN5 inhibitors: HNF4 split-luciferase; AID 651674; shares compounds with ABHD5 PLIN5 PPI; inhibition, % at 4 µM; HNF4 dimerization, luminescence, biochemical; hit rate 77% among 2,200;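 active = mean inhibition across replicate wells exceeding the computed hit threshold, cut at about 13% in these data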;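 note: light from luciferase halves that rejoin when HNF4 fusion proteins dimerize; 0% = DMSO only wells and the 100% control is not given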
Target sequence (P41235 whole entry, looked up, the tested form may be a part): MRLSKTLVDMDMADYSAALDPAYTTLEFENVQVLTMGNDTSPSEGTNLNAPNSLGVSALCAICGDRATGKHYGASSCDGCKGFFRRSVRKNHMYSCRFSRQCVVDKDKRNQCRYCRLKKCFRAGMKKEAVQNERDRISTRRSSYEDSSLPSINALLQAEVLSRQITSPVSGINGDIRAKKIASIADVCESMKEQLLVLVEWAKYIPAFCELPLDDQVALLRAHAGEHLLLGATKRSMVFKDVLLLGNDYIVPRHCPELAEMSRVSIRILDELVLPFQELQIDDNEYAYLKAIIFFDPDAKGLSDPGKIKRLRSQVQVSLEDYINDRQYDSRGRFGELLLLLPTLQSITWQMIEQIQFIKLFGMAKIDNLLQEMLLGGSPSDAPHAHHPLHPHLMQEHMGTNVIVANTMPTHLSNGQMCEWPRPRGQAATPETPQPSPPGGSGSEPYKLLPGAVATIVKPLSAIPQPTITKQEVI
Active calls of the source: *; x = no result shown; ! = repeats disagree.

SMILES	TLR9-MyD88 block	ABHD5 PLIN5 PPI	TLR4-MyD88 BLA	Beta2AR agonist	NOD2 RIPK2 PPI	Granule exo inh	ABHD5 PLIN5 conf	HNF4 counter
CCCC1=NN(C(=O)C(=O)Nc2ccc(Br)cc2)C(O)(C(F)(F)F)C1 (configuration not stated)	5	23*	-12	2	-4	-1	37*	42*
CCOC(=O)CSc1nnc(NCC(=O)OC)c(=O)[nH]1	-4	26*	-3	1	-7	0	41*	80*
O=C(c1ccccc1)C(CCC(CN1CCOCC1)C(=O)c1ccccc1)CN1CCOCC1 (configuration not stated)	10	58*	4	9	30*	76*	46*	102*
CC(C)Cn1c(N)c(C(=O)COC(=O)Cc2cccc(C(F)(F)F)c2)c(=O)n(C)c1=O	-8	-5	x	5	10	14	x	x
C[C@@H]1Cn2cnc(C(=O)N[C@@H](C)c3ccccc3)c2C(=O)N1	11	0	x	x	3	10	x	x
CCN(CC)CCC(C)OC(c1ccccc1)c1ccccc1 (configuration not stated)	-2	24*	x	14	0	0	77*	31*
CC(=O)Oc1ccc2c(c1)CCC1C2CCC2(C)C(OC(C)=O)CCC12 (configuration not stated)	2	-6	x	2	0	3	x	x
NC(=NCCCCCCN=C(N)/N=C(\N)Nc1ccc(Cl)cc1)/N=C(\N)Nc1ccc(Cl)cc1	4	34*!	x	7	10	1	26*	2
CCOC(=O)c1c(NC(=O)/C=C/C(=O)O)sc(C)c1-c1ccc(C)c(C)c1	-7	25*	-1	25	-2	25	20	3
Cc1onc(-c2ccccc2)c1C(=O)OCCOc1ccc([N+](=O)[O-])cc1[N+](=O)[O-]	-6	-1	x	1	3	38	x	x
COc1ccc(/C=C/C(=O)NCc2ccc3c(c2)OCO3)cc1OC	3	96*	x	0	-2	1	5	1
O=C(O)c1ccccc1N=Cc1c(O)n(-c2nccs2)c(=O)c2ccccc12	1	-2	x	-1	-6	5	x	x
COc1ccc(NC(=O)c2cccc([N+](=O)[O-])c2)cc1	3	-1	-7	-13	0	-3	x	x
Clc1ccccc1CSc1nnc(-c2cccnc2)n1Cc1ccco1	7	31*	-8	-5	0	-4	9	12*
CCCn1c(=NC(=O)c2ccco2)c(C(=O)OCC)cc2c(=O)n3ccccc3nc21	-16	41*	7	8	-13	4	11	27*
O=C(Nc1ccc2c(c1)OCCO2)C(c1ccccc1F)n1c(=O)c(-c2ccco2)nc2ccccc21 (configuration not stated)	x	26*	x	x	4	-3	32*	10
COc1ccc(C(C)=O)cc1Cn1c(C)c(C(=O)NC2CC2)sc1=O	x	3	x	x	-5	-2	x	x
CC(=O)CSc1nc2nccnc2[nH]1	-1	-1	x	x	0	-4	x	x
COc1ccc(/C=C/C(=O)CC(O)(c2ccccc2)C(F)(F)F)cc1 (configuration not stated)	-2	41*	14	7	8	-4	72*	53*
CCN(CC)C(=O)C1=C(C)N(Cc2ccc(OC)cc2)C(=O)C(CC(=O)NCc2cccs2)C1 (configuration not stated)	7	-2	x	x	-15	7	x	x
Cc1ccc(S(=O)(=O)N2Cc3ccccc3CC2C(N)=O)cc1 (configuration not stated)	-1	-4	x	x	5	1	x	x
CC1(C)c2ccccc2N2CC(=O)NC21/C=C/c1ccco1 (configuration not stated)	-1	27*	-3	11	-5	3	19	21*
Cc1cccc(C)c1NC(=O)C[N+](C)(C)CC(O)COc1cccc2ccccc12 (configuration not stated)	0	47*	-1	-7	-6	-3	34*	17*
CCOc1ccc2oc(C(=O)O)c(C)c2c1	4	-3	x	3	-8	4	x	x
Cc1c(C(=O)c2no[n+]([O-])c2C(=O)c2cnn(C)c2C)cnn1C	1	29*	-14	10	-1	48	58*	74*
SMILES	TLR9-MyD88 block	ABHD5 PLIN5 PPI	TLR4-MyD88 BLA	Beta2AR agonist	NOD2 RIPK2 PPI	Granule exo inh	ABHD5 PLIN5 conf	HNF4 counter
C[C@@H]1CN([C@H](C)CO)C(=O)CCCn2nncc2CO[C@H]1CN(C)S(=O)(=O)c1cccc(F)c1	5	2	x	x	5	2	x	x
Cc1ccc(S(=O)(=O)N2C[C@H]3C(=O)C[C@@H](c4ccccc4)N(S(=O)(=O)c4ccc(C)cc4)[C@H]3C[C@H]2c2cccs2)cc1	x	-2	x	x	-16	-3	x	x
Cc1cc(C(F)(F)F)nn1Cc1ccc(C(=O)NCc2ccco2)o1	-7	23*	-10	-8	9	0	29*	23*
CC1(C)CC(N=c2cc(-c3ccccc3)oc3ccc(Cl)cc23)CC(C)(C)N1	4	29*	5	40	-10	51	6	10
O=C1/C(=C\c2ccco2)CCC/C1=C\c1ccco1	-1	49*	1	-5	0	-1	56*	82*
COc1ccc(N2CCN(C(=O)COC(=O)c3nc(Cl)ccc3Cl)CC2)cc1	0	-4	x	x	-5	-4	x	x
CCCCOC(=O)/C=C\C(=O)NC(N)=O	3	51*	x	7	8	26	71*	57*
CCN1C[C@@H]2[C@@H]3C(=O)N(C)C(=O)[C@@H]3[C@](C)(C(=O)OC)N2C1=NC	-5	-1	x	-2	-6	2	x	x
CCNC(=O)C1(C)CCN(C(=O)c2ccccc2F)C1 (configuration not stated)	x	-8	x	x	5	18	x	x
COc1cccc(CNC(=O)[C@@H]2CCCN2C(=O)[C@@H]2CCCN2C(=O)OC(C)(C)C)c1	x	1	x	x	6	-5	x	x
COc1ccc(NC(=O)C(c2ccnc3ccccc23)n2c(=O)c(-c3ccco3)nc3ccccc32)cc1 (configuration not stated)	x	36*	x	x	1	5	25*	6
C#CCOCCOCCOCCNc1nc(N2CCN(C(=O)CCCCCCCCCCNC(=O)[C@H](CCCCN)n3cc(CCCC(=O)O)nn3)CC2)nc(N2CCN(C(=O)CCCCCCCCCCNC(=O)[C@@H]([C@H](C)O)n3cc(C)nn3)CC2)n1	10	37*	x	4	-2	12	8	2
COC1=C(Nc2ccccc2OC)C(=O)c2ccccc2C1=O	x	-14	x	-33	4	-1	x	x
Cc1cc(C(=O)N2CCC2(C)C(=O)NCC(C)(C)C)nn1C (configuration not stated)	x	-1	x	x	10	0	x	x
CCOC(=O)c1cc2c(=O)n3ccccc3nc2n(Cc2ccco2)c1=NC(=O)c1ccccc1OC	-3	44*	6	14	0	5	20	73*
COc1ccc(OCC(O)CNCCOc2ccccc2OC)c(C(C)(C)C)c1 (configuration not stated)	-11	-2	x	12	9	38	x	x
